The structures appear in SMILES notation. Inconclusive results are not listed. Unmarked numbers belong to inactive results. Active and inactive are the calls of the source. Calls follow the shape of the dose curve; as a rule, active = well fitted curve in the direction sought with a large enough effect; inconclusive = small, poorly fitted or top-dose-only effect, or another doubt; inactive = no such curve, though single readings can be large; an effect the other way counts as inactive or inconclusive. Numbered stars: 1 amine (or outer) side, 2 acyl side, 3 side chain; on linkers, the order of the positions; unused ones are H or OH. Bridge positions count the residues as written; N and C are the ends. Square brackets hold non-standard residues; d marks the D form. Peptide text beside a SMILES is read from it. I, II: the chains in the order shown. Actinocin(9to1) = Cc1c2oc3c(C)ccc(C(=O)[*:1])c3nc-2c(C(=O)[*:2])c(N)c1=O; NMeV = CN[C@H](C(=O)O)C(C)C; Sar = CNCC(=O)O

A short description of test [1]: qHTS to identify inhibitors of the type 1 interferon - major histocompatibility complex class I in skeletal muscle: primary screen against the NCATS Pharmaceutical Collection (AID 1347407).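 Also: luminescence of HiBiT knocked into endogenous HLA-B as interferon-induced MHC class I level.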 Also: potency is read from the fitted curve at half-maximal effect. As to activity change, negative = inhibition: % is scaled to controls: 0 for no effect and ±100 for the full control effect. Put shortly: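 Immortalized human myoblasts (C25cl48) with HiBiT knocked into endogenous HLA-B*08:01 were stimulated with 4 ng/ml IFN-beta and treated with compounds (8-point, 1:5, top 46 uM final) for 24 h at 37 C; HiBiT lytic luminescence read.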

Test [2] concerns the target Protein phosphatase 1D (Homo sapiens) (UniProt O15297). In words: RapidFire Mass Spectrometry qHTS Assay for Modulators of WT P53-Induced Phosphatase 1 (WIP1) (AID 1347424).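 Also: amount of dephosphorylated VEPPL-S-QETFS peptide product formed by WIP1; series mostly up to about 63 µM; plate controls were DMSO wells for no effect and GSK830371 inhibitor control at 10 µM for full effect.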 Put shortly: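 WIP1 (10 nM final) was preincubated 1 h at room temperature with compounds in Tris-HCl pH 7.5, 30 mM MgCl2, TCEP, EGTA, BSA; 2 uM VEPPL-pS-QETFS phosphopeptide was added for 5 min, quenched with formic acid, and dephosphorylated product quantified by RapidFire MS.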

Test [3] has the same target. Put plainly: Rhodamine-PBP qHTS Assay for Modulators of WT P53-Induced Phosphatase 1 (WIP1) (AID 1347425). Also: % of control where 0% means no effect. Put shortly: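 5 nM WIP1 + 10 uM Rh-PBP, 50 mM Tris pH 7.5, 30 mM MgCl2, 1 mM TCEP, 0.1 mM EGTA, BSA; cpds pinned, 1 hr RT; + 10 uM phosphopeptide; fluorescence 1-min reads x 11 min; delta = f1 - f0.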
The target of test [4] is Calcium and integrin-binding protein 1 (Homo sapiens) (UniProt Q99828). Put plainly: Primary qHTS for Identification of Calcium Integrin Binding Protein 1 (CIB1) Competitor (AID 1508620).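 Also: GST tagged CIB1 binding a fluorescein labelled alphaIIb integrin peptide tracer; top concentration of the series differs between compounds; % is scaled to controls: 0 for no effect and ±100 for the full control effect.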 Put shortly: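 Fluorescence polarization competition: CIB1-GST (1 uM final) preincubated with compound 15 min at room temperature, then FITC-labeled alphaIIb peptide (100 nM final) added for another 15 min. Polarization read at Ex 480/Em 540.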

Test [5] is described as follows: Primary qHTS for small molecule stabilizers of the endoplasmic reticulum resident proteome: Secreted ER Calcium Modulated Protein (SERCaMP) assay (AID 1508630). Also: % is scaled to controls: 0 for no effect and ±100 for the full control effect. Put shortly:
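GLuc-SERCaMP-expressing SH-SY5Y cells, pretreated 16 h with compound, are challenged with thapsigargin to empty ER calcium stores; after 4 h, coelenterazine is added directly to the medium and luminescence is imaged.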

The nature of test [6]: Primary qHTS for inhibitors of La Crosse Virus (LACV) - induced cell death in SH-SY5Y cells (AID 1508616).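 Also: top concentration of the series differs between compounds; 0% = infected DMSO wells and 100% = uninfected DMSO wells; higher means more rescue of cells from virus-induced death.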 Put shortly: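 SH-SY5Y cells (6000/well) plated 24 h, then given compounds by pin transfer and LACV at 0.01 MOI for 6 days at 37C. Viability measured by ATPLite luminescence, normalized to infected DMSO and uninfected DMSO.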
Test [7] deals with Calcium and integrin-binding protein 1 (Homo sapiens) (UniProt Q99828). Put plainly: Confirmatory qHTS for Identification of Calcium Integrin Binding Protein 1 (CIB1) Competitor (AID 1508617). Also: potency is read from the fitted curve at half-maximal effect; nearly all actives have a fitted effect of over 65% in size. Put shortly: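 Confirmatory qHTS measures displacement of a FITC-alphaIIb peptide (100 nM) from CIB1-GST (1 uM) by fluorescence polarization. Calcium-containing HEPES buffer, pH 7.4; two 15 min room-temperature incubations.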

Protein phosphatase 1D (Homo sapiens), sequence (O15297 whole entry, looked up): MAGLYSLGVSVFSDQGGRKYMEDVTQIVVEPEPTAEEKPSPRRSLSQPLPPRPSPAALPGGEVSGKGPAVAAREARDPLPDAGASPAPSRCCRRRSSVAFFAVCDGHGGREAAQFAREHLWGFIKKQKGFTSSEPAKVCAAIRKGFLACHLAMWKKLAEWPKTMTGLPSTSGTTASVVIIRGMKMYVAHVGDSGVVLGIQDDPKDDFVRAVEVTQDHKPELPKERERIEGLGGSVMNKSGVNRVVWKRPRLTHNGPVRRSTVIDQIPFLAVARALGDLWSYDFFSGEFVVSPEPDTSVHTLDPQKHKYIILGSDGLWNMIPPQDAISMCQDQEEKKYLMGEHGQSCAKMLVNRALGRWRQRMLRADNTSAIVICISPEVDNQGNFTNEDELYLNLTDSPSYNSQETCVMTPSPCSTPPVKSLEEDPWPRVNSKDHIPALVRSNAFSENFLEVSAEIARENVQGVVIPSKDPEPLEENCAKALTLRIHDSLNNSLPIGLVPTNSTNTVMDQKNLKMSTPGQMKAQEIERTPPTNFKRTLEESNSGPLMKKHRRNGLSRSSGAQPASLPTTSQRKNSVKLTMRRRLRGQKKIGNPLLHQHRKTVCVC
Calcium and integrin-binding protein 1 (Homo sapiens), sequence (Q99828 whole entry, looked up): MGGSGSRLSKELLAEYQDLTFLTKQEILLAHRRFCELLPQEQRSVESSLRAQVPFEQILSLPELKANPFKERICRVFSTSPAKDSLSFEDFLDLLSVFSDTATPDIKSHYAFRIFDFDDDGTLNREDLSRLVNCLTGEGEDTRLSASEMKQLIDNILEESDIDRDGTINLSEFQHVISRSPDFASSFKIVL

For `COc1c(C)c2c(c(O)c1C/C=C(\C)CCC(=O)O)C(=O)OC2`, the Potency result in test [1], in test [2], in test [4] and in test [5] was “inactive” each time. The call in test [3] was inactive.
`C=C1C(=C/C=C2\CCC[C@]3(C)[C@@H]([C@H](C)/C=C/[C@@H](O)C4CC4)CC[C@@H]23)C[C@@H](O)C[C@@H]1O`: the Potency entry in test [1], in test [2], in test [6], in test [4] and in test [5] was “inactive” in each case. Moreover, in test [3], the outcome was inactive.
On to `Cc1onc(-c2c(Cl)cccc2Cl)c1C(=O)N[C@@H]1C(=O)N2[C@@H]1SC(C)(C)[C@@H]2C(=O)O`, for which the Potency entry in test [1], in test [2], in test [6], in test [4] and in test [5] was “inactive” in each case. Further, in test [3], the compound was classed as inactive.
Regarding `CC(=O)OCC(=O)[C@@]1(O)[C@H](C)C[C@H]2[C@@H]3CCC4=CC(=O)C=C[C@]4(C)[C@@]3(F)[C@@H](O)C[C@@]21C`, the Potency result in test [1], in test [2], in test [6] and in test [5] was “inactive” in each case. For the same compound, in test [3], the compound was classed as inactive.
`O=C(COc1ccc(Cl)cc1)N1CCN(Cc2ccc3c(c2)OCO3)CC1`: the Potency result in test [1], in test [2], in test [6], in test [4] and in test [5] was “inactive” in each case. The result in test [3] was inactive.
Regarding `COc1cc(C(=S)N2CCOCC2)cc(OC)c1OC`, the Potency result in test [1], in test [2], in test [6], in test [4] and in test [5] was “inactive” in each case. Further, in test [3], the compound was classed as inactive.
For `CN(C)CCCOc1nn(Cc2ccccc2)c2ccccc12`, the Potency entry in test [1], in test [2], in test [6], in test [4] and in test [5] was “inactive” each time. Besides, in test [3], the outcome was inactive.
Take `COc1cc2c(cc1OC)C(=O)C(CC1CCN(Cc3ccccc3)CC1)C2` (stereo not given): the Potency entry in test [1], in test [2], in test [6], in test [4] and in test [5] was “inactive” throughout. Further, in test [3], the compound was called inactive.
On to `N[C@@H](CCC(=O)N[C@@H](CS)C(=O)NCC(=O)O)C(=O)O`, for which the Potency entry in test [1], in test [2], in test [6], in test [4] and in test [5] was “inactive” throughout. The compound was classed as inactive in test [3].
As to `Cc1c(F)c(N2CCNC(C)C2)cc2c1c(=O)c(C(=O)O)cn2C1CC1` (stereo not given), the Potency entry in test [1], in test [2], in test [6], in test [4] and in test [5] was “inactive” each time. Further, in test [3], the compound was classed as inactive.
In the case of `COc1cccc(OC)c1C(=O)N[C@@H]1C(=O)N2[C@@H]1SC(C)(C)[C@@H]2C(=O)O`, the Potency entry in test [1], in test [2], in test [6], in test [4] and in test [5] was “inactive” throughout. The outcome in test [3] was inactive.
Regarding `CCCCC(CC)CN=C(N)NC(N)=NCCCCCCN=C(N)NC(N)=NCC(CC)CCCC` (stereo not given), the Potency in test [1] was 14.9 µM (active); in test [7], 28.2 µM (active). The Potency entry in test [2] and in test [5] was “inactive” in each case. Moreover, in test [3], the outcome was inactive.
Regarding `Cc1ccccc1C(=O)Nc1ccc(C(=O)N2CCCC(N(C)C)c3ccccc32)cc1` (stereo not given), the Potency entry in test [1], in test [2], in test [4] and in test [5] was “inactive” each time. For the same compound, the compound was called inactive in test [3].
Turning to `NC[C@H]1O[C@H](O[C@H]2[C@H](O[C@@H]3O[C@H](CO)[C@@H](O)[C@H]3O)C(O)[C@H](N)C[C@@H]2N)[C@H](N)[C@@H](O)[C@@H]1O` (stereo not given in full), the activity change, negative = inhibition was -10.7% [at 9.18 µM] in test [1], 6.77% [at 12.6 µM] in test [2], 17.3% [at 11.5 µM] in test [3] and -22.5% [at 7.35 µM] in test [5]. Also, the activity change in test [6] is -8.96% [at 0.858 µM]. For the same compound, the Potency result in test [4] was “inactive”.
On to `COc1cc(C=C2CCC/C(=C\c3ccc(O)c(OC)c3)C2=O)ccc1O`, for which, in test [1], the Potency is 14.9 µM (active). In addition, the Potency entry in test [2], in test [6] and in test [4] was “inactive” in each case.
For the compound `O=C1[C@H]2CCCC[C@H]2C(=O)N1CCCCN1CCN(c2nsc3ccccc23)CC1`, the Potency entry in test [1], in test [6] and in test [4] was “inactive” each time. Further, the outcome in test [3] was inactive.
Take `Nc1ccn([C@@H]2O[C@H](CO)[C@@H](O)C2(F)F)c(=O)n1`: the Potency entry in test [1], in test [6], in test [4] and in test [5] was “inactive” in each case. The call in test [3] was inactive.
As to `CN(C)CC/C=C1/c2ccccc2COc2ccc(CC(=O)O)cc21`, the Potency entry in test [1], in test [2], in test [6] and in test [4] was “inactive” in each case.
On to `O=c1ccc2ccccc2o1`, for which the Potency result in test [1], in test [2], in test [6] and in test [4] was “inactive” throughout.
As for `CC1=C(C(=O)O)N2C(=O)[C@@H](NC(=O)[C@H](N)c3ccc(O)cc3)[C@H]2SC1`, the Potency entry in test [1], in test [6], in test [4] and in test [5] was “inactive” throughout. Moreover, the compound was classed as inactive in test [3].
Turning to `O=C(OCCOCCO)c1ccccc1Nc1cccc(C(F)(F)F)c1`, the Potency entry in test [1], in test [2], in test [6], in test [4] and in test [5] was “inactive” each time.
Regarding `Cc1c2oc3c(C)ccc(C(=O)N[C@@H]4C(=O)N[C@H](C(C)C)C(=O)N5CCC[C@H]5C(=O)N(C)CC(=O)N(C)[C@@H](C(C)C)C(=O)O[C@@H]4C)c3nc-2c(C(=O)N[C@@H]2C(=O)N[C@H](C(C)C)C(=O)N3CCC[C@H]3C(=O)N(C)CC(=O)N(C)[C@@H](C(C)C)C(=O)O[C@@H]2C)c(N)c1=O` (I: T[dV]P[Sar][NMeV] / II: T[dV]P[Sar][NMeV]; ester I:1-I:C, II:1-II:C; linker I:N-II:N via Actinocin(9to1)), the Potency in test [1] is 0.938 µM (active). Also, the Potency entry in test [2], in test [6], in test [4] and in test [5] was “inactive” in each case.
Consider `OC[C@H]1O[C@@H](n2cnc3c(=S)nc[nH]c32)[C@H](O)[C@@H]1O`, for which the Potency result in test [1], in test [2], in test [6], in test [4] and in test [5] was “inactive” in each case.
As to `CCCCCCC[N+](CC)(CC)CCCCc1ccc(Cl)cc1`, the Potency result in test [1], in test [6], in test [4] and in test [5] was “inactive” in each case. The compound was called inactive in test [3].
In the case of `NC(CS)C(=O)O` (stereo not given), the Potency entry in test [1], in test [2], in test [6] and in test [4] was “inactive” throughout.
In the case of `COc1ccc(C2C(=O)c3ccccc3C2=O)cc1`, the Potency entry in test [1], in test [2], in test [6], in test [4] and in test [5] was “inactive” each time.

The values above are taken from PubChem BioAssay (NCATS).
